# Laboratory results from PubChem BioAssay (NCATS).
# Results filed as inconclusive are left out. A call without a number means that no potency is given here. Calls of active or inactive are those of the source. Unless noted, calls come from the whole dose curve; as a rule, active = well fitted inhibition curve with a large enough effect; inconclusive = small, poorly fitted or top-dose-only effect; inactive = flat fitted curve, though single readings scatter.
# Columns and labels:
# [1] = target: Glucocorticoid receptor (Homo sapiens) (UniProt P04150); assay: GR-EFC Redistribution (AID 451; calls by dose curve; note: potency is the fitted concentration of half-maximal effect); conditions: CHO-K1 GR-EFC translocation, beta-gal luminescence, 2 h
# Method in brief: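 CHO-K1 cells expressing nuclear EA and GR-ED fragments of b-gal; compounds titrated up to 46 uM final, 2 h at 37 C. GR nuclear translocation read as complemented b-gal luminescence after 1 h RT detection.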
# [2] = target: Mitogen-activated protein kinase 10 (Mus musculus) (UniProt Q61831); assay: JNK3 AlphaScreen Assay (AID 530; active = well fitted curve in either direction with a large enough effect, not every such curve was filed as active;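 note: kinase came from lysate of stimulated human HepG2 cells; signal reports phosphorylation of biotinylated GST-cJun 1-79 at Ser73 with 10 µM ATP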); conditions: JNK3 lysate, c-Jun phosphorylation; series mostly up to 25.6 µM
# Method in brief: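 HepG2 lysate (IL-1b/TNFa pre-activated) + biotin-GST-cJun 1-79 + anti-pSer73 cJun; cpd titration, 15 min RT; ATP 10 uM start; Tris pH 7.6, MgCl2, DTT, vanadate; beads in EDTA buffer; AlphaScreen.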
# [3] = target: 3',5'-cyclic-AMP phosphodiesterase 4B (Homo sapiens) (UniProt Q07343); assay: qHTS Assay for Inhibitors of PDE-IV (AID 607; active = well fitted activation curve with a large enough effect in the main read-out, with a control signal flat, not every such curve was filed as active); conditions: HEK293 ACTOne CNG channel cells, membrane potential fluorescence; series mostly up to 22.9 µM
# Method in brief: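 HEK293 ACTOne cells with CNG channel (1000/well), endogenous PDE4; membrane potential dye, compounds up to 22.9 uM final. Fluorescence Ex 535/Em 590; RO 20-1724 (100 uM final) as reference.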
# [4] = qHTS Assay for Lipid Storage Modulators (AID 1519; calls by dose curve); conditions: Drosophila S3 cells, BODIPY lipid droplet/cell ratio, laser cytometry, cells loaded with oleic acid; for activity change, negative = inhibition: at 25.7 µM (top of the series)
# Method in brief: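 Cells seeded at 5,000 per well were treated with compounds over a concentration series and loaded with oleic acid (400 uM, as added). Lipid droplet fluorescence (488 nm excitation, 500-530 nm channel) was read by laser-scanning cytometry and normalized to 20 uM Triacsin C.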
# [5] = target: Ubiquitin carboxyl-terminal hydrolase 1 (Homo sapiens) (UniProt O94782); assay: Inhibitors of USP1/UAF1: Pilot qHTS (AID 504865); conditions: purified USP1/UAF1, Ub-rhodamine cleavage fluorescence; series mostly up to 114 µM;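 note: rhodamine fluorescence freed from ubiquitin-rhodamine substrate followed over time; top concentration of the series differs between compounds; nearly all actives have a fitted effect of over 35% in size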
# Method in brief: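 Deubiquitinase activity followed as kinetic rhodamine fluorescence release from 150 nM Ub-Rho. 1 nM USP1/UAF1 with compound, after 15 min room-temperature preincubation, in HEPES pH 7.8 buffer containing TCEP, EDTA, BSA and Tween-20.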
# [6] = target: Luciferin 4-monooxygenase (Photinus pyralis) (UniProt P08659); assay: Biochemical firefly luciferase enzyme assay for NPC (AID 624030);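 note: purified P. pyralis luciferase at 10 nM with luciferin and ATP substrate; nearly all actives have a fitted effect of over 70% in size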; conditions: purified P. pyralis luciferase, luminescence, 5 min; series mostly up to 24.9 µM
# Method in brief: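 Purified P. pyralis luciferase at 10 nM in 50 mM Tris Acetate (final), luminescence read within 5 minutes of enzyme addition to compounds. Activity normalised to PTC124 versus DMSO; concentration-response curves classed by r2, magnitude and activity.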
# [7] = system: C2A; assay: qHTS profiling for inhibitors of Plasmodium falciparum proliferation (AID 504749); note: nearly all actives have a fitted effect of over 60% in size; conditions: P. falciparum in erythrocytes, SYBR Green DNA, 72 h; series mostly up to 12.8 µM
# Method in brief: (§1)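 SYBR Green fluorescence (ex 485 nm, em 535 nm) reports parasite DNA after 72 h compound exposure of infected red cells at 0.3% parasitemia, 2.5% hematocrit; signal normalized to 0.29 uM artemisinin and vehicle wells.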
# [8] = system: CP238; assay: as above; conditions: P. falciparum in erythrocytes, SYBR Green DNA, 72 h; series mostly up to 12.8 µM
# Method in brief: as §1
# [9] = system: CP297; assay: as above; conditions: P. falciparum in erythrocytes, SYBR Green DNA, 72 h; series mostly up to 12.8 µM
# Method in brief: as §1
# [10] = system: SC27B; assay: as above; conditions: P. falciparum in erythrocytes, SYBR Green DNA, 72 h; series mostly up to 12.8 µM
# Method in brief: as §1
# [11] = as above; conditions: P. falciparum in erythrocytes, SYBR Green DNA, 72 h, at 12.8 µM (top of the series)
# Method in brief: as §1
# [12] = system: 3D7; assay: as above; conditions: P. falciparum in erythrocytes, SYBR Green DNA, 72 h; series mostly up to 12.8 µM
# Method in brief: as §1
# [13] = system: CP217; assay: as above; conditions: P. falciparum in erythrocytes, SYBR Green DNA, 72 h; series mostly up to 12.8 µM
# Method in brief: as §1
# [14] = system: CP237; assay: as above; conditions: P. falciparum in erythrocytes, SYBR Green DNA, 72 h; series mostly up to 12.8 µM
# Method in brief: as §1
# [15] = system: CP252; assay: as above; conditions: P. falciparum in erythrocytes, SYBR Green DNA, 72 h; series mostly up to 12.8 µM
# Method in brief: as §1
# [16] = system: CP291; assay: as above; conditions: P. falciparum in erythrocytes, SYBR Green DNA, 72 h; series mostly up to 12.8 µM
# Method in brief: as §1
# [17] = system: ECU; assay: as above; conditions: P. falciparum in erythrocytes, SYBR Green DNA, 72 h; series mostly up to 12.8 µM
# Method in brief: as §1
# [18] = system: HB3; assay: as above; conditions: P. falciparum in erythrocytes, SYBR Green DNA, 72 h; series mostly up to 12.8 µM
# Method in brief: as §1
# [19] = system: PAD; assay: as above; conditions: P. falciparum in erythrocytes, SYBR Green DNA, 72 h; series mostly up to 12.8 µM
# Method in brief: as §1
# [20] = system: PC26; assay: as above; conditions: P. falciparum in erythrocytes, SYBR Green DNA, 72 h; series mostly up to 12.8 µM
# Method in brief: as §1
# [21] = measured here: cell count channel max response
# [22] = measured here: lipid channel max response
# Chain of 3',5'-cyclic-AMP phosphodiesterase 4B (Homo sapiens) (Q07343 whole entry, looked up): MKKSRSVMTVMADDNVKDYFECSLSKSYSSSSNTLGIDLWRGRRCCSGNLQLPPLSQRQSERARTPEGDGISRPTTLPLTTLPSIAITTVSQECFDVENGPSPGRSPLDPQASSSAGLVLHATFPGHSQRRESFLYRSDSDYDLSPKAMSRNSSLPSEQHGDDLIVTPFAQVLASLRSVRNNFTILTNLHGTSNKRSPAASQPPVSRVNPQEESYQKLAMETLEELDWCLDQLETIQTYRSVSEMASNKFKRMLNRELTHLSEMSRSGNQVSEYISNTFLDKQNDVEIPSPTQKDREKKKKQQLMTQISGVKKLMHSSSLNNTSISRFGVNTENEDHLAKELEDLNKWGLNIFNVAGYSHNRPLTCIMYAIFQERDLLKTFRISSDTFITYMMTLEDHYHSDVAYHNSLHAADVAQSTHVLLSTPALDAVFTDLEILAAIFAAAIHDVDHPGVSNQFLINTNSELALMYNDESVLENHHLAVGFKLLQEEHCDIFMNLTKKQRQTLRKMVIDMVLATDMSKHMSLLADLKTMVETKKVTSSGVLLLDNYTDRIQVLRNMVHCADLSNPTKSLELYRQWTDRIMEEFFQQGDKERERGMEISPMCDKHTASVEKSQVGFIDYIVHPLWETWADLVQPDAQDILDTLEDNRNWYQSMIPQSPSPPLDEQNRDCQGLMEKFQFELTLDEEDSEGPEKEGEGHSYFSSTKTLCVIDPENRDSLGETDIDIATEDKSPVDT
# Chain of Ubiquitin carboxyl-terminal hydrolase 1 (Homo sapiens) (O94782 whole entry, looked up): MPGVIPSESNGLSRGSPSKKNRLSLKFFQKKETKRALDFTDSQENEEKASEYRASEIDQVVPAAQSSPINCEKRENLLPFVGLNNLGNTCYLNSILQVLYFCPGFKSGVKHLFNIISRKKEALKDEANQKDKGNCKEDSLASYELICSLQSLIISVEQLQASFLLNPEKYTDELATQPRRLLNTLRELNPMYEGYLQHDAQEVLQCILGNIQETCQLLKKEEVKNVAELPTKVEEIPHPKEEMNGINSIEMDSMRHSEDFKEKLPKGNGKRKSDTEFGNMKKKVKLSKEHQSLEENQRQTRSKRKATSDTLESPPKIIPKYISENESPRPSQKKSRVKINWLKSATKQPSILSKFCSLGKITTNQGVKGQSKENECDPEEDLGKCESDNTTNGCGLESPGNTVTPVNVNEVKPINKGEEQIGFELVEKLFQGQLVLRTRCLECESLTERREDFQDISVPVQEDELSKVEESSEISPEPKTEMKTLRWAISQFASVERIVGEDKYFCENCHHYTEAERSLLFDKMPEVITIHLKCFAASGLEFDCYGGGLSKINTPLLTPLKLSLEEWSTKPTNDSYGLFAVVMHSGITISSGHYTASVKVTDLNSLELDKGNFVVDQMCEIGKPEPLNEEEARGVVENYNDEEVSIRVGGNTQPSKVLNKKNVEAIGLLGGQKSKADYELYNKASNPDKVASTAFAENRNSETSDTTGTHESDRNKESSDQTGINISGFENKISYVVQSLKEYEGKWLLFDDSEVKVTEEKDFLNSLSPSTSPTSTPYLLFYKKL
# Chain of Luciferin 4-monooxygenase (Photinus pyralis) (P08659 whole entry, looked up): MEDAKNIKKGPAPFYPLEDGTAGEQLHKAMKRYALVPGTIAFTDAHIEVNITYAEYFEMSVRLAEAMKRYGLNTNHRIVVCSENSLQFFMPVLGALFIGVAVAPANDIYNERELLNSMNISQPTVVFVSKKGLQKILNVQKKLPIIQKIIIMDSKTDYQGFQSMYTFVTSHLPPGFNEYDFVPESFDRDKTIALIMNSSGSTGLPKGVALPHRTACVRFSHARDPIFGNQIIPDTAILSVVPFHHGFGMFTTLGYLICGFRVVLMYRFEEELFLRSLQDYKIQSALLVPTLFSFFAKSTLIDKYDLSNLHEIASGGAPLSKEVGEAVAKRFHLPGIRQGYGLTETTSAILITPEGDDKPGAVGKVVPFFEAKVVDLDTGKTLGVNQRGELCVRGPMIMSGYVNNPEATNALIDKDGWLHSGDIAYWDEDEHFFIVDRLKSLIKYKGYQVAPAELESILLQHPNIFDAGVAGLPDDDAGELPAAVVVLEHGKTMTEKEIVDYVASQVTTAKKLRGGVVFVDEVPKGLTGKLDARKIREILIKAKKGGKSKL
# Chain of Glucocorticoid receptor (Homo sapiens) (P04150 whole entry, looked up, the tested form may be a part): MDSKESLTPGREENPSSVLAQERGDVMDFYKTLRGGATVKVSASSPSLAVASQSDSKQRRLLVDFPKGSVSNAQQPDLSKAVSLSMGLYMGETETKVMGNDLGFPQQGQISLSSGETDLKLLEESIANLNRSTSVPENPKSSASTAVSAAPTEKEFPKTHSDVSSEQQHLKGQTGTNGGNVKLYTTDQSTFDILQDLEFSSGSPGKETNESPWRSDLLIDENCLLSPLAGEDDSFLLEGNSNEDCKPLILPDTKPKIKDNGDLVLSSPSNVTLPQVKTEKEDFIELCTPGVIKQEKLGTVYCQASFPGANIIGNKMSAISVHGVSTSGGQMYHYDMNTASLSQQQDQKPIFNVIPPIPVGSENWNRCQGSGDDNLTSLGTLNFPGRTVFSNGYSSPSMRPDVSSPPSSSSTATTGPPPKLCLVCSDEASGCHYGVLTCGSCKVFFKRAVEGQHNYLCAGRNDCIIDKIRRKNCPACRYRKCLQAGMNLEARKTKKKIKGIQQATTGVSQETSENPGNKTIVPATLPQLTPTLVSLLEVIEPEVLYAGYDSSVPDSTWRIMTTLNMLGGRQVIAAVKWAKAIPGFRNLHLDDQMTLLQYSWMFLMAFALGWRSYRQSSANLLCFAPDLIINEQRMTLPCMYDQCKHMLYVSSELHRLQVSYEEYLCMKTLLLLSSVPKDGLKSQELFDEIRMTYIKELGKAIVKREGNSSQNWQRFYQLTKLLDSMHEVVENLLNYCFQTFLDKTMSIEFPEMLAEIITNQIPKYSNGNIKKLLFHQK
compound,measurement,setting,value
OCCN1CCN(CCC=C2c3ccccc3Sc3ccc(Cl)cc32)CC1,Potency,[1],> 20.6 µM (inactive)
same,Potency,[2],inactive
same,outcome,[3],inactive
same,"activity change, negative = inhibition",[4],-7.08% (inactive)
same,max response,[4]; [21],-13.2%
same,max response,[4]; [22],-20.1%
same,Potency,[5],inactive
same,Potency,[6],inactive
same,Potency,[7],inactive
same,Potency,[8],inactive
same,Potency,[9],inactive
same,Potency,[10],inactive
CC1=CC(=O)C2=C(C)CC[C@@H]3[C@@H](OC(=O)[C@H]3C)[C@H]12,Potency,[1],> 20.6 µM (inactive)
same,Potency,[2],inactive
same,outcome,[3],inactive
same,"activity change, negative = inhibition",[4],0.93% (inactive)
same,max response,[4]; [21],-15.8%
same,max response,[4]; [22],-14.8%
same,Potency,[5],inactive
CN1CCCN=C1/C=C\c1cccs1,Potency,[1],> 20.6 µM (inactive)
same,Potency,[2],inactive
same,outcome,[3],inactive
same,"activity change, negative = inhibition",[4],0.765% (inactive)
same,max response,[4]; [21],-6.05%
same,max response,[4]; [22],-6.06%
same,Potency,[6],inactive
Cc1ccc(S(=O)(=O)NC(=O)NN2C[C@H]3CCC[C@@H]3C2)cc1,Potency,[2],inactive
same,outcome,[3],inactive
same,"activity change, negative = inhibition",[4],2.69% (inactive)
same,max response,[4]; [21],5.52%
same,max response,[4]; [22],8.97%
same,Potency,[6],inactive
same,"activity, negative = inhibition",[11]; parasite line A,-0.0473% (inactive)
same,"activity, negative = inhibition",[11]; parasite line B,12.1% (inactive)
same,Potency,[12],inactive
same,Potency,[7],inactive
same,Potency,[13],inactive
same,Potency,[14],inactive
same,Potency,[8],inactive
same,Potency,[15],inactive
same,Potency,[16],inactive
same,Potency,[9],inactive
same,Potency,[17],inactive
same,Potency,[18],inactive
same,Potency,[19],inactive
same,Potency,[20],inactive
same,Potency,[10],inactive
O[C@@](CCN1CCCC1)(c1ccccc1)C1CCCCC1,Potency,[1],> 20.6 µM (inactive)
same,"activity change, negative = inhibition",[4],-0.986% (inactive)
same,max response,[4]; [21],-8.38%
same,max response,[4]; [22],-9.51%
same,Potency,[5],inactive
same,Potency,[6],inactive
same,"activity, negative = inhibition",[11]; parasite line A,-9.23% (inactive)
same,Potency,[12],inactive
same,Potency,[7],inactive
same,Potency,[13],inactive
same,Potency,[14],inactive
same,Potency,[8],inactive
same,Potency,[15],inactive
same,Potency,[16],inactive
same,Potency,[9],inactive
same,Potency,[17],inactive
same,Potency,[18],inactive
same,Potency,[10],inactive
NC[C@@H]1O[C@H](O[C@@H]2[C@H](O[C@@H]3O[C@H](CO)[C@@H](O)[C@@H]3O)[C@@H](O)[C@@H](N)C[C@H]2N)[C@@H](N)[C@H](O)[C@@H]1O,Potency,[1],> 20.6 µM (inactive)
same,outcome,[3],inactive
same,"activity change, negative = inhibition",[4],-2.12% (inactive)
same,max response,[4]; [21],-8.12%
same,max response,[4]; [22],-11.1%
same,Potency,[5],inactive
same,Potency,[6],inactive
same,"activity, negative = inhibition",[11]; parasite line A,-3.69% (inactive)
same,"activity, negative = inhibition",[11]; parasite line B,2.48% (inactive)
same,Potency,[12],inactive
same,Potency,[7],inactive
same,Potency,[13],inactive
same,Potency,[14],inactive
same,Potency,[8],inactive
same,Potency,[15],inactive
same,Potency,[16],inactive
same,Potency,[9],inactive
same,Potency,[17],inactive
same,Potency,[18],inactive
same,Potency,[19],inactive
same,Potency,[20],inactive
same,Potency,[10],inactive
